Compound activity (PubChem BioAssay)
Many of the other results were omitted from the sample, so hits are more common in it than they were.
Shiga inhibitor – A qHTS for Small Molecule Inhibitors of Shiga Toxin; 9.2% of 290,000 active; Vero cells, Shiga toxin protein synthesis inhibition reporter; inhibition, % at 38.7 µM; AID 2315, 2010; in the data active means inhibition mostly above about 28%, no sharp cut-off; inactive means mostly below about 43%; further: 0% is about no effect
Giardia FBPA inh – qHTS Assay for Inhibitors of Fructose-1,6-bisphosphate Aldolase from Giardia Lamblia; A8B2U2; purified Giardia FBPA; Potency, µM (titrated, usually from 59.6 µM), for the others: at the highest dose activity, negative = inhibition, actives largely listed as inhibitors; 0.71% of 290,000 active; AID 2451, 2010; further: potency means the concentration at half of the fitted maximal effect; on the % scale 0 is the no-effect control and ±100 the full control effect; nearly all actives have a fitted effect of over 55% in size
Target sequence (A8B2U2 whole entry, looked up): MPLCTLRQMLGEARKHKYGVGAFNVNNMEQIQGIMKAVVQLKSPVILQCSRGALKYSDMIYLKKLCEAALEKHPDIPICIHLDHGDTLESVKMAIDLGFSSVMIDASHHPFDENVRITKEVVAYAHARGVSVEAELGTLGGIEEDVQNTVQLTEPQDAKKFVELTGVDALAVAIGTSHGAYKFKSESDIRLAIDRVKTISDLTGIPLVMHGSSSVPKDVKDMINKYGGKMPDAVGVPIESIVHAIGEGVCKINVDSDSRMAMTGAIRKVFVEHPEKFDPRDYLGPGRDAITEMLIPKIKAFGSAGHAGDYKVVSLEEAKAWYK
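40 nM FBPA preincubated 10 min at RT with compound (up to 57.5 uM final), then substrate plus GAPDH/TPI/NAD/arsenate coupling and diaphorase/resazurin added. Fluorescence read after 20 min at RT, 525/598 nm.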
LmPK inh – qHTS Assay for Inhibitors of Leishmania Mexicana Pyruvate Kinase (LmPK); purified LmPK, Kinase-Glo ATP luminescence, 1 h; 0.37% of 290,000 active; Q27686; Potency, µM (top dose mostly 57.5 µM), without a hit: top-dose activity change, negative = inhibition, actives largely listed as inhibitors; further: potency means the concentration at half of the fitted maximal effect; on the % scale 0 is the no-effect control and ±100 the full control effect
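Screened at intermediate enzyme activity to detect both inhibitors and activators: LmPK at 0.1 nM, with a 0.5 nM enzyme column as activation reference. PEP 0.5 mM, ADP 0.1 mM; ATP detected by luminescence after 1 h.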
RE007 growth inh – qHTS Assay for Inhibitors of the HIV-1 protein Vpr. 0.21% of 360,000 active. S. pombe RE007 Vpr strain, BacTiter-Glo ATP luminescence, 24 h. AID 651644, 2012. Potency, µM (series often up to 92.2 µM), for inactives: at the top dose activity change, negative = less growth, most hits filed as inhibitors; active means well fitted falling curve with a large enough effect; inconclusive means small, poorly fitted or top-dose-only effect; inactive means no such curve, though single readings can be large or run the other way; further: potency means the concentration at half of the fitted maximal effect; on the % scale 0 is the no-effect control and ±100 the full control effect; nearly all actives have a fitted effect of over 50% in size
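Fission yeast RE007 carrying one integrated HIV-1 vpr copy, seeded at OD 0.01 in PMG+AL medium with 23 nL pinned compound. Grown 24 h at 30 degrees; viability read by BacTiter-Glo luminescence after 5 min.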
Cycloheximide cs – Cycloheximide Counterscreen for Small Molecule Inhibitors of Shiga Toxin. cell reporter, cycloheximide protein synthesis inhibition counterscreen. max response, %. 12% of 300,000 active. AID 2314, 2010; in the data active means max response mostly above about 13%, no sharp cut-off; inactive means mostly below about 14%; further: read at 38.3 µM for the half of the compounds with a filed dose; 0% is about no effect
TbPYK inhibitor – qHTS of Trypanosoma Brucei Inhibitors. Potency, µM (top dose mostly 76.8 µM), without a hit: at the top dose activity, negative = inhibition, usual class: inhibitors. pyruvate kinase (Trypanosoma brucei), Q57TT1. TbPYK enzyme, Kinase-Glo Plus ATP luminescence, 45 min. 0.12% of 410,000 active; further: potency means the concentration at half of the fitted maximal effect; on the % scale 0 is the no-effect control and ±100 the full control effect; nearly all actives have a fitted effect of over 50% in size
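In this concentration-response screen, enzyme-free wells defined baseline while DMSO plates tracked drift. Each reaction combined TbPYK, substrate, compound and 130 uM ADP for 45 min at room temperature. Kinase-Glo Plus luminescence gave the signal.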
* marks the source's active call; other numbers are inactive results; u = inconclusive; x = no result shown; [ ] = remark or other dose. Unless noted, the call rests on the fitted dose curve; in most records, active means well fitted curve in the direction sought with a large enough effect; inconclusive means small, poorly fitted or top-dose-only effect, or another doubt; inactive means no such curve, though single readings can be large; an effect the other way counts as inactive or inconclusive.

SMILES	Shiga inhibitor	Giardia FBPA inh	LmPK inh	RE007 growth inh	Cycloheximide cs	TbPYK inhibitor
Nc1nnc(SCC(=O)N2CCCCC2)s1	-9.8	x	-7.6%	-11.6%	-0.4	-2.2%
CCCCC12CN3CCN(CC(C3)/C1=N\NC(=O)c1ccccc1N)C2	82.9*	2.7%	-4.3%	3.0%	46.1*	5.6%
CC1CCC2(CC1)NC(=O)N(CC(=O)NC1CCCCC1C)C2=O (stereo unspecified)	x	x	x	0.7%	x	-5.9%
O=C(O)COc1cccc(-c2ocnc2-c2nc(-c3ccccc3)c(-c3ccccc3)o2)c1	x	29.9%	x	x	x	x
O=C(Nc1ccc(F)c([N+](=O)[O-])c1)c1ccc2c(c1)C(=O)OC2=O	-12.3	0.1%	-7.7%	x	1.6	x
CCCC(=O)N1CCCC(c2nc(-c3cccs3)no2)C1 (stereo unspecified)	86.1*	-0.9%	1.1%	0.8%	20.6*	-19.3%
Cc1cccc(N2CCN(C3(c4ccccc4)C(=O)c4ccccc4C3=O)CC2C)c1 (stereo unspecified)	x	x	x	x	x	-1.7%
COc1cccc(-c2nnc(SCC(=O)N3CCOCC3)o2)c1	31.7	3.6%	-1.8%	-6.5%	22.1*	-23.1%
Nc1c(-c2nc(-c3ccncc3)no2)nnn1CC(=O)Nc1ccccc1	x	x	x	x	x	1.9%
CS(=O)(=O)Nc1ccc(C2=NN(S(C)(=O)=O)C(c3ccc4c(c3)OCO4)C2)cc1 (stereo unspecified)	85.0*	-0.1%	1.2%	4.8%	30.1*	-17.7%
NC(=O)CSc1ncc(-c2ccc([N+](=O)[O-])cc2)[nH]1	44.9	1.7%	-1.4%	-14.1%	19.3	0.2%
O=S(=O)(c1cccc(-c2nc3ccccc3s2)c1)N1CCCC1	35.9	-3.6%	1.5%	-2.9%	35.6*	-1.2%
COc1ccccc1NC(=O)c1oc2ccccc2c1NC(=O)COc1cccc(C)c1	x	x	x	x	x	-0.1%
COCCn1c(=O)c(C)nc2cnc(Oc3ccc(OC)cc3)nc21	x	-26.2%	x	x	x	x
O=C(NCc1ccc(Cl)cc1)c1noc2c1CCCC2	39.6*	0.1%	-11.4%	u	24.8*	-4.6%
Cc1nnc(NC(=O)c2ccccc2)s1	x	x	x	x	x	-7.1%
CCOC(=O)C(CC)n1nnc2sc(-c3ccccc3)cc2c1=O (stereo unspecified)	x	x	x	x	x	-1.5%
Nc1c(C(=O)N2CCCCCC2)oc2ccccc12	41.0	3.4%	-5.8%	-19.9%	21.1*	-2.2%
Cc1ccc(OCC(=O)Nc2ccccc2[N+](=O)[O-])c(Br)c1	121.6*	7.8%	0.3%	366.7%	42.0*	8.9%
Clc1ccccc1/C=C/c1nc(-c2cccnc2)no1	97.9*	3.4%	-5.7%	-8.6%	40.6*	-6.3%
COc1ccc([N+](=O)[O-])cc1C(=O)Nc1ccc(Cc2ccncc2)cc1	29.6	4.2%	2.1%	-12.2%	13.1*	1.0%
Cc1cc(C(=O)NC2CCCc3c2cnn3-c2cc(F)cc(F)c2)nn1C (stereo unspecified)	24.8*	x	-4.8%	-2.1%	15.0	4.1%
C=CCN(CC=C)c1cnn(-c2nc3ccccc3[nH]2)c(=O)c1Cl	88.6*	-5.5%	15.8µM*	-15.9%	27.1*	-5.7%
CC1(C)S[C@@H]2[C@H](NC(=O)COc3ccccc3)C(=O)N2[C@H]1C(=O)O	-2.3	-29.6%	x	x	9.4	10.6%
Cc1nc(OCc2ccccc2)c2ccccc2n1	-17.0	5.0%	5.7%	-1.4%	-1.0	2.8%
SMILES	Shiga inhibitor	Giardia FBPA inh	LmPK inh	RE007 growth inh	Cycloheximide cs	TbPYK inhibitor
Cc1cccc(NC(=O)Nc2ccc(C)cc2Br)c1	60.6*	3.9%	3.0%	-6.8%	31.6*	-0.4%
Cc1ccn2cc(CNC(=O)c3cccs3)nc2c1	-9.0	-12.7%	1.7%	-12.1%	-2.7	-10.1%
COc1ccc(NC(=O)Nc2nnc(-c3cccs3)s2)cc1	61.2*	1.0%	-10.6%	-0.4%	24.9*	7.9%
COc1ccc(/C(O)=C2/C(=O)C(=O)N(CCN3CCOCC3)C2c2ccc(C)cc2)cc1 (stereo unspecified)	19.4	x	-2.1%	-11.5%	0.8	-14.8%
O=C(Nc1cc(N2CCOCC2)ncn1)c1ccccc1	40.9	-1.8%	-4.9%	-1.4%	15.7*	-1.9%
COc1ccccc1OCc1cc(C(=O)N(C)CCC2CCCCO2)no1 (stereo unspecified)	126.3*	x	-13.0%	-5.0%	58.6*	-6.1%
CCCc1cc2nnc(SCC(=O)N(C)C3CCCCC3)n2c(N)n1	-6.9	0.4%	-2.9%	8.1%	9.3	-0.7%
Cc1ccc(C(=O)CSc2nnc3ccccn23)c(C)c1	34.6	5.5%	-8.0%	17.0%	26.9*	0.7%
O=C(Nc1ccc(-c2nc3ccccc3o2)cc1)C1CCCO1 (stereo unspecified)	73.4*	2.4%	15.8µM*	u	37.3*	-24.8%
COc1cc(OC)c2c(c1)OC1Cc3cc(OC)c(OC)cc3C2O1 (stereo unspecified)	x	8.1%[12.9 µM]	1.8%[11.5 µM]	x	x	x
O=C(CCN1C(=O)c2ccccc2C1=O)Nc1nc2ccccc2s1	-38.2	3.6%	0.3%	1.6%	19.4*	4.2%
CC(Sc1ccc(S(=O)(=O)N(C)C)cn1)C(=O)NC1CCCC1 (stereo unspecified)	x	x	x	5.0%	x	-4.1%
C/C(=N\NC(=O)c1cccs1)C(C)(C)C	57.0*	0.8%	1.4%	-24.0%	70.5*	2.1%
CC(=O)N1N=C(c2cccc(NS(C)(=O)=O)c2)CC1c1ccc2c(c1)OCO2 (stereo unspecified)	42.4	-1.8%	-5.7%	8.2%	12.6*	-11.2%
COC(=O)c1ccc(NC(=O)c2ccc(C)cc2)o1	48.5*	-10.4%	-0.9%	-21.8%	22.2*	-5.9%
CC1=C(C(=O)N2CCCCCC2)CC(CC(=O)NCCN2CCOCC2)C(=O)N1Cc1ccc(C(C)(C)C)cc1 (stereo unspecified)	x	x	x	7.1%	x	0.1%
Cc1ccc(SCC(=O)O/N=C(\N)c2ccc([N+](=O)[O-])cc2)cc1	-5.7	-4.7%	2.3%	-14.9%	-2.6	0.4%
O=C(CCC(=O)N1CCN(c2ccc(F)cc2)CC1)c1ccccc1	15.4	-7.9%	4.1%	14.7%	32.6*	2.1%
COc1cc(OC)c(OC)cc1/C=N/N(C)c1ccccc1	33.3	-2.0%	4.3%	u	17.1	-1.9%
O=C(NCc1ccccc1F)Nc1ccc([N+](=O)[O-])cc1	35.2*	-2.3%	7.5%	-13.5%	17.6	0.6%
Cc1cc(C)c2c(C)c(C(=O)NCc3ccncc3)oc2c1	-2.3	1.4%	1.2%	12.8%	-2.5	-11.7%
